Measured values: the supplement of paper PMC11732987, “Enantioselective OTUD7B fragment discovery through chemoproteomics screening and high-throughput optimisation” (Communications Chemistry, 2025)

Biological target: T1, OTUD4 (UniProt Q01804)
T1 sequence (whole entry): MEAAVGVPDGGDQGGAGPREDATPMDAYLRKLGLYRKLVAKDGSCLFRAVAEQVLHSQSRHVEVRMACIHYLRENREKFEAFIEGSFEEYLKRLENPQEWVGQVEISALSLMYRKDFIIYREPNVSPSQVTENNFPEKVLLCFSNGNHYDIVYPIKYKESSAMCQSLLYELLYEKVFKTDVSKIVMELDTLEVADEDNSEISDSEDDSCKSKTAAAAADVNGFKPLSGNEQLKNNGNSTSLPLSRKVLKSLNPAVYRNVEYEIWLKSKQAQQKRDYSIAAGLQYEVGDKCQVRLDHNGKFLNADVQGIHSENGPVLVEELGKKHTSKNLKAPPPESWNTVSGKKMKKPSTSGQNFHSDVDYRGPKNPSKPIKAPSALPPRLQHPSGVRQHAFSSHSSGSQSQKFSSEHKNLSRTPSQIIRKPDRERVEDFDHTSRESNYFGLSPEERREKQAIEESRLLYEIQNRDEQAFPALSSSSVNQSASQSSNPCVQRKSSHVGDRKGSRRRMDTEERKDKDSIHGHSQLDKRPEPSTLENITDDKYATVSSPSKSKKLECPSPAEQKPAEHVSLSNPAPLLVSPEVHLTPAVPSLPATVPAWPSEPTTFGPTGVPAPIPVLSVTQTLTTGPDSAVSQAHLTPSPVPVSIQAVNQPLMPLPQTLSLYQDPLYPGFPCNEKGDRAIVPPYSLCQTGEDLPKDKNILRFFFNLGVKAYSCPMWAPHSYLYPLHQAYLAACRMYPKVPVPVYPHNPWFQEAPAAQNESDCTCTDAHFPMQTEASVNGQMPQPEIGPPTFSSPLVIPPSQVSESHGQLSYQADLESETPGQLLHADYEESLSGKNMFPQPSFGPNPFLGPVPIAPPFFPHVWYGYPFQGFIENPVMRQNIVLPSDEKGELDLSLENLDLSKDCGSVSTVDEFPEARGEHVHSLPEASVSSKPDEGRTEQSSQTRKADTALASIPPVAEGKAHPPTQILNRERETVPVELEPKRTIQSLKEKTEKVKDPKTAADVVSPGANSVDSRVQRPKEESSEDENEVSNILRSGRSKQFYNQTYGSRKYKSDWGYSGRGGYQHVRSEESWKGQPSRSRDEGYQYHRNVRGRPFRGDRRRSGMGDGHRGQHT
Experiment: log2 ratio of Biotin-Ahx-Ub-VS probe labelling (fragment/DMSO); higher = less target engagement (more negative = stronger competition), active = hit call of the paper (q ≤ 0.05, log2 ratio ≤ -1)
Conditions: compound concentration: 200 uM; treatment time: 3 h
Outline: (§1)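 HEK293T lysate, 495 µg per sample in Tris/CHAPS/IGEPAL buffer with protease inhibitors, was treated in triplicate with fragment at 200 µM or vehicle for 3 h and then with Biotin-Ahx-Ub-VS at 0.5 µM final for 1 h. Labelled DUBs were NeutrAvidin-enriched, digested with LysC and trypsin, and run by diaPASEF LC-MS/MS. Spectronaut label-free quantities were global-median-normalised, and values are average log2 fragment/vehicle ratios by unpaired t-test on proteins with ≥2 unique peptides.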

Compound	log2 ratio of Biotin-Ahx-Ub-VS probe labelling
Cl.O=C(CCl)N1CCC(n2nc3ccccc3n2)CC1	-0.134 (inactive)
Cc1cccc(C)c1NC(=O)CCl	-0.228 (inactive)
CCN(C(=O)CCl)C1CCS(=O)(=O)C1 (stereo not given)	-0.679 (inactive)
Cl.O=C(CCl)N[C@H]1C[C@@H](n2cccn2)C1	-0.0468 (inactive)
Cc1ccc2nnc(CNC(=O)CCl)n2c1	0.0524 (inactive)
O=C(CCl)Nc1ccc(N2CCCC2=O)cc1	0.0281 (inactive)
Cl.O=C(CCl)NCc1ccnc(Oc2ccccc2F)c1	-0.244 (inactive)
O=C(CCl)N1CCC(S(=O)(=O)c2ccc(F)cc2)CC1	-0.273 (inactive)
Cl.O=C(CCl)N1CCn2ncc(O)c2C1	-0.808 (inactive)
Cc1cccc(NC(=O)CCl)c1C	-0.0599 (inactive)
CCN(C(=O)CCl)C1CCCCC1	-0.12 (inactive)
O=C(CCl)NC1(c2ccc3c(c2)OCCO3)CCCC1	-1.1 (active)
O=C(CCl)N1CCN(C(=O)Nc2ccccc2)CC1	0.0219 (inactive)
O=C(CCl)NC(Cn1ccccc1=O)c1ccccc1 (stereo not given)	-0.122 (inactive)
CC1CCc2onc(CNC(=O)CCl)c2C1 (stereo not given)	-0.0637 (inactive)
O=C(CCl)N1CCCCCC1c1ncon1 (stereo not given)	-0.759 (inactive)
Cc1cccc(N(CCC#N)C(=O)CCl)c1C	-1.76 (active)
O=C(CCl)Nc1ccccc1C(F)(F)F	-0.356 (inactive)

Compound	log2 ratio of Biotin-Ahx-Ub-VS probe labelling
Cc1ccccc1OCC(=O)N1CCN(C(=O)CCl)CC1	0.0744 (inactive)
CN(C)C(=O)c1ccc(CNC(=O)CCl)cc1	-0.365 (inactive)
Cl.Cn1cnc2cc(CNC(=O)CCl)ccc21	-0.0323 (inactive)
N#Cc1ccc(CNC(=O)CCl)cc1	-0.138 (inactive)
Cc1nc(CN2CCCN(C(=O)CCl)CC2)no1.Cl	0.243 (inactive)
Cc1ccc(C)c(NC(=O)CCl)c1	-0.598 (inactive)
Cc1cc(CC(C)NC(=O)CCl)n[nH]1 (stereo not given)	-0.115 (inactive)
O=C(CCl)N1CCCN(C(=O)c2ccc(Cl)cc2)CC1	-0.424 (inactive)
Cl.O=C(CCl)NCCN1CCc2ccccc21	-0.775 (inactive)
CC1(NC(=O)CCl)CCS(=O)(=O)C1 (stereo not given)	-0.934 (inactive)
N#Cc1ccc(Cl)cc1NC(=O)CCl	-1.18 (active)
O=C(CCl)N1CCCC1c1ccsc1 (stereo not given)	-0.382 (inactive)
O=C(CCl)NCc1ccc(N2CCOCC2)nc1	-0.539 (inactive)
O=C(CCl)NCc1cccc(F)c1	-0.316 (inactive)
COc1ccccc1C(C)NC(=O)CCl (stereo not given)	-0.393 (inactive)
COc1ccc(Cl)cc1NC(=O)CCl	-0.484 (inactive)
O=C(CCl)N1CCC(c2nc3ccccc3o2)CC1	-0.417 (inactive)

Biological target: T2, OTUD5 (UniProt Q96G74)
T2 sequence (whole entry): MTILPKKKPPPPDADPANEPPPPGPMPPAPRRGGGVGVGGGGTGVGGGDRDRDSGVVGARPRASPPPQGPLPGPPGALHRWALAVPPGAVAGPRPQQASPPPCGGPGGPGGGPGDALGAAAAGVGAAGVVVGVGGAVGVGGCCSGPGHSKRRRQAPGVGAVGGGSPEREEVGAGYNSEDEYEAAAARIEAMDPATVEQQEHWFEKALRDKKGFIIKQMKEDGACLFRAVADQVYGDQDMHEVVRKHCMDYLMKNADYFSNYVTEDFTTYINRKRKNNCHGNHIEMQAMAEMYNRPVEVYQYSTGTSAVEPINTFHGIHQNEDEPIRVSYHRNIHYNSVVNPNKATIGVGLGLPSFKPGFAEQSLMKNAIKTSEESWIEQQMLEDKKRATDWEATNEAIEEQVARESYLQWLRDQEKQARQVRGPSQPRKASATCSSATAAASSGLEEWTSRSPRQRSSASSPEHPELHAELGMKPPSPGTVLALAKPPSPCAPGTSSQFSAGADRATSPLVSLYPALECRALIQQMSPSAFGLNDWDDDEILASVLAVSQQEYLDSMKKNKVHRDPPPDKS
Experiment: as above
Conditions: compound concentration: 200 uM; treatment time: 3 h
Outline: as §1

Compound	log2 ratio of Biotin-Ahx-Ub-VS probe labelling
Cl.O=C(CCl)N1CCC(n2nc3ccccc3n2)CC1	-0.494 (inactive)
Cc1cccc(C)c1NC(=O)CCl	-0.42 (inactive)
CCN(C(=O)CCl)C1CCS(=O)(=O)C1 (stereo not given)	-0.272 (inactive)
Cl.O=C(CCl)N[C@H]1C[C@@H](n2cccn2)C1	-0.587 (inactive)
Cc1ccc2nnc(CNC(=O)CCl)n2c1	0.0162 (inactive)
O=C(CCl)Nc1ccc(N2CCCC2=O)cc1	-0.504 (inactive)
Cl.O=C(CCl)NCc1ccnc(Oc2ccccc2F)c1	-0.524 (inactive)
O=C(CCl)N1CCC(S(=O)(=O)c2ccc(F)cc2)CC1	-0.457 (inactive)
Cl.O=C(CCl)N1CCn2ncc(O)c2C1	-0.908 (inactive)
Cc1cccc(NC(=O)CCl)c1C	-0.394 (inactive)
CCN(C(=O)CCl)C1CCCCC1	-0.00145 (inactive)
O=C(CCl)NC1(c2ccc3c(c2)OCCO3)CCCC1	-0.293 (inactive)
O=C(CCl)N1CCN(C(=O)Nc2ccccc2)CC1	-0.224 (inactive)
O=C(CCl)NC(Cn1ccccc1=O)c1ccccc1 (stereo not given)	-0.104 (inactive)
CC1CCc2onc(CNC(=O)CCl)c2C1 (stereo not given)	0.0465 (inactive)
O=C(CCl)N1CCCCCC1c1ncon1 (stereo not given)	-0.654 (inactive)
Cc1cccc(N(CCC#N)C(=O)CCl)c1C	-0.19 (inactive)
O=C(CCl)Nc1ccccc1C(F)(F)F	-0.489 (inactive)

Compound	log2 ratio of Biotin-Ahx-Ub-VS probe labelling
Cc1ccccc1OCC(=O)N1CCN(C(=O)CCl)CC1	-0.161 (inactive)
CN(C)C(=O)c1ccc(CNC(=O)CCl)cc1	-0.146 (inactive)
Cl.Cn1cnc2cc(CNC(=O)CCl)ccc21	-0.121 (inactive)
N#Cc1ccc(CNC(=O)CCl)cc1	-0.348 (inactive)
Cc1nc(CN2CCCN(C(=O)CCl)CC2)no1.Cl	-0.0201 (inactive)
Cc1ccc(C)c(NC(=O)CCl)c1	-0.833 (inactive)
Cc1cc(CC(C)NC(=O)CCl)n[nH]1 (stereo not given)	-0.0107 (inactive)
O=C(CCl)N1CCCN(C(=O)c2ccc(Cl)cc2)CC1	-0.688 (inactive)
Cl.O=C(CCl)NCCN1CCc2ccccc21	-0.79 (inactive)
CC1(NC(=O)CCl)CCS(=O)(=O)C1 (stereo not given)	-0.673 (inactive)
N#Cc1ccc(Cl)cc1NC(=O)CCl	-0.589 (inactive)
O=C(CCl)N1CCCC1c1ccsc1 (stereo not given)	-0.65 (inactive)
O=C(CCl)NCc1ccc(N2CCOCC2)nc1	-0.385 (inactive)
O=C(CCl)NCc1cccc(F)c1	-0.429 (inactive)
COc1ccccc1C(C)NC(=O)CCl (stereo not given)	-0.514 (inactive)
COc1ccc(Cl)cc1NC(=O)CCl	-0.638 (inactive)
O=C(CCl)N1CCC(c2nc3ccccc3o2)CC1	-0.841 (inactive)
